# PubChem BioAssay (NCATS)
# Inconclusive results are not listed. Activity calls are given as the source filed them. Unless noted, calls come from the whole dose curve.
# Assays:
# [1] = target: Alpha-galactosidase (Coffea arabica) (UniProt Q42656); assay: Counterscreen for Glucocerebrosidase Inhibitors: qHTS Assay for Coffee Bean alpha-Galactosidase at pH 4.5 (AID 957; active = well fitted curve in the direction sought with a large enough effect; an effect the other way counts as inactive or inconclusive;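 note: plate controls were enzyme alone for no effect and no enzyme for full effect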)
# Chain of Alpha-galactosidase (Coffea arabica) (Q42656 whole entry, looked up): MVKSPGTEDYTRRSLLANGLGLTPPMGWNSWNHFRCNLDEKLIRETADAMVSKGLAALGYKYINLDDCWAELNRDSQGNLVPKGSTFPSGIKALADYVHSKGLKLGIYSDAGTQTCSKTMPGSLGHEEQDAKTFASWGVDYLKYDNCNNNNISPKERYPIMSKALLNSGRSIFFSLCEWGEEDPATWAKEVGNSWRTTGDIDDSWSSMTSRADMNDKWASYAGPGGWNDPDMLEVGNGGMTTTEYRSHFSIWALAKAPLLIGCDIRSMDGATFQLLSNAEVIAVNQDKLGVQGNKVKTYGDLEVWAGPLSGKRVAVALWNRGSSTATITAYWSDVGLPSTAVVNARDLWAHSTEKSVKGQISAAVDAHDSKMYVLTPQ
# Summary of the method: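 Green coffee bean enzyme (2 nM final) was incubated with compounds (0.7 nM to 77 uM) and 4-methylumbelliferyl alpha-D-galactopyranoside (80 uM final) in 50 mM citric acid, 0.005% Tween-20, pH 4.5, 20 min at room temperature; AC50 from Hill fits.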
# [2] = target: Alpha-galactosidase (Coffea arabica) (UniProt Q42656); assay: Counterscreen for Glucocerebrosidase Inhibitors: qHTS Assay for Coffee Bean alpha-Galactosidase at pH 5.9 (AID 998; active = well fitted curve in the direction sought with a large enough effect; an effect the other way counts as inactive or inconclusive;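 note: plate controls were uninhibited enzyme for no effect and no-enzyme basal signal for full effect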)
# Summary of the method: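 Green coffee bean enzyme (2 nM final) was incubated with compounds (0.7 nM–77 uM) and 4-methylumbelliferyl alpha-D-galactopyranoside (80 uM) in citrate buffer pH 5.9, 20 min at room temperature. High-pH stop; fluorescence 365/440 nm; AC50 from Hill fits.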
# [3] = Validation screen for inhibitors of Lassa infection (AID 463096); note: potency is the fitted concentration of half-maximal effect; for activity change, negative = inhibition: % is set by controls: 0 for no effect and ±100 for the full control effect
# [4] = Inducers of the Endoplasmic Reticulum Stress Response (ERSR) in human glioma: Validation (AID 504836; active = well fitted curve in the direction sought with a large enough effect; an effect the other way counts as inactive or inconclusive; note: 0% is about no effect)
# Summary of the method: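 Stably transfected U87-MG human glioma cells carrying a GRP78-based luminescent sensor were seeded at 1000 cells/well, pin-dosed with compounds and incubated 16 h. Luciferase reagent was then added, and end-point luminescence was read after 10 min at room temperature.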
# [5] = qHTS for Inhibitors of the Functional Ribonucleoprotein Complex (vRNP) of Lassa (LASV) Arenavirus: Viability assay - alamar blue signal for LASV Primary Screen (AID 1347083; calls by dose curve; tested in HEK293 reporter line; note: nearly all actives have a fitted effect of over 80% in size; note: potency is the fitted concentration of half-maximal effect)
# [6] = qHTS for Inhibitors of the Functional Ribonucleoprotein Complex (vRNP) of Lymphocytic Choriomeningitis Arenaviruses (LCMV): Viability assay - alamar blue signal for LCMV Primary Screen (AID 1347085; calls by dose curve; tested in HEK293 reporter line; note: nearly all actives have a fitted effect of over 80% in size; note: potency is the fitted concentration of half-maximal effect)
# [7] = target: Nucleoprotein (Lymphocytic choriomeningitis virus (strain Armstrong)) (UniProt P09992); assay: qHTS for Inhibitors of the Functional Ribonucleoprotein Complex (vRNP) of Lymphocytic Choriomeningitis Arenaviruses (LCMV): LCMV Primary Screen - GLuc reporter signal (AID 1347086); note: nearly all actives have a fitted effect of over 70% in size; note: potency is the fitted concentration of half-maximal effect; for activity change, negative = inhibition: % is set by controls: 0 for no effect and ±100 for the full control effect
# Chain of Nucleoprotein (Lymphocytic choriomeningitis virus (strain Armstrong)) (P09992 whole entry, looked up): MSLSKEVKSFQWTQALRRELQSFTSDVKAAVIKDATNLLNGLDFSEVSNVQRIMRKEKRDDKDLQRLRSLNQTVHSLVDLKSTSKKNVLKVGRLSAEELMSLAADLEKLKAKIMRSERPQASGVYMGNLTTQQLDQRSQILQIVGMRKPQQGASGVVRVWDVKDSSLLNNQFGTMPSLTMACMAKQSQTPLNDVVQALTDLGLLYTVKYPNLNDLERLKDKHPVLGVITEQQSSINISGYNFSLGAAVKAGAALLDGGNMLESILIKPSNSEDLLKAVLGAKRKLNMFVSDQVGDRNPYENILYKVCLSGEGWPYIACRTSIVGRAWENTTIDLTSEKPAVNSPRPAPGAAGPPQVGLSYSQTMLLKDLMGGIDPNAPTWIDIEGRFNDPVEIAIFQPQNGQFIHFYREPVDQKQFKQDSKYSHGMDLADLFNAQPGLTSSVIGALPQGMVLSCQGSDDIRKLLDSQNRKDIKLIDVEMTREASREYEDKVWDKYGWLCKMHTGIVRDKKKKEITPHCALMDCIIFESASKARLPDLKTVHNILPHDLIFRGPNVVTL
# [8] = Cytotoxicity counterscreen for inhibitors of SARS-CoV-2 cell entry (AID 1645845); note: nearly all actives have a fitted effect of over 50% in size; note: potency is the fitted concentration of half-maximal effect
# Summary of the method: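 Expi293F/hACE2 cells seeded overnight; cpd pin-transferred in DMSO, 1 h preincubation, + media, 48 h 37 C 5% CO2; ATPLite 1step luminescence; normalized to cells and no cells.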
# [9] = Primary qHTS to identify inhibitors of SARS-CoV-2 cell entry (AID 1645846); settings: activity change, negative = inhibition: at 57.1 µM (top of the series) unless noted; note: nearly all actives have a fitted effect of over 45% in size; note: potency is the fitted concentration of half-maximal effect
# Summary of the method: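 Entry measured by luciferase signal 48 h after adding SARS-CoV-2-S pseudotyped MLV particles to HEK293-ACE2 cells preincubated 1 h with compounds. Normalisation: bald particles and spike particles.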
# [10] = Confirmatory qHTS for VERO E6 Cytotoxicity Assay: Counterscreen for SARS-CoV-2 CPE Assay (AID 1508605); note: % is set by controls: 0 for no effect and ±100 for the full control effect; nearly all actives have a fitted effect of over 60% in size
# [11] = Confirmatory qHTS to identify inhibitors of SARS-CoV-2 cell entry (AID 1645844); note: nearly all actives have a fitted effect of over 45% in size; note: potency is the fitted concentration of half-maximal effect
# Summary of the method: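 HEK293-ACE2 cells (Expi293F stably expressing human ACE2) were pretreated with compounds for 1 hr at 37C, then infected with MLV-based particles carrying Wuhan-Hu-1 spike (C-terminal 19-aa truncation). Luciferase luminescence read after 48 hr; normalized to spike PP (100%) and bald PP (0%).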
# [12] = VSVG counterscreen qHTS to identify inhibitors of SARS-CoV-2 cell entry (AID 1645847); note: potency is the fitted concentration of half-maximal effect; nearly all actives have a fitted effect of over 65% in size
# Summary of the method: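 Luminescence read after 48 h infection at 37 C with VSV-G-pseudotyped MLV particles, following 1 h compound exposure of Expi293F cells stably expressing human ACE2; scaled between bald particle and VSV-G particle wells.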
# [13] = Confirmatory qHTS for activators (rescue) of SARS-CoV-2 Cytopathic Effect (CPE) (AID 1508606); note: nearly all actives have a fitted effect of over 70% in size; note: potency is the fitted concentration of half-maximal effect
smiles,measurement,setting,value
O=c1cc(N2CCOCC2)oc2c(-c3ccccc3)cccc12,outcome,[1],inactive
same,outcome,[2],inactive
same,Potency,[3],inactive
same,outcome,[4],inactive
same,Potency,[5],15.3 µM (active)
same,Potency,[6],inactive
same,Potency,[7],inactive
same,Potency,[8],inactive
same,"activity change, negative = inhibition",[9],-24.5%
NC(=O)c1cccc(-c2cc(Nc3ccc(OC(F)(F)F)cc3)ncn2)c1,Potency,[5],inactive
same,Potency,[6],inactive
same,Potency,[7],inactive
same,Potency,[10],inactive
same,Potency,[8],22.4 µM (active)
O=C(Cc1ccc(-c2ccc(OCCN3CCOCC3)cc2)cn1)NCc1ccccc1,Potency,[5],0.0485 µM (active)
same,Potency,[6],0.0544 µM (active)
same,Potency,[7],0.137 µM (active)
same,Potency,[11],136 nM (active)
same,"activity change, negative = inhibition",[9],-81.8%
same,Potency,[12],171 nM (active)
COCCOC(=O)C1=C(C)NC2=C(C(=O)CC(c3ccccc3OC)C2)C1c1cccc(O)c1 (stereo not given),Potency,[5],17.2 µM (active)
same,Potency,[6],10.9 µM (active)
same,Potency,[7],15.3 µM (active)
same,Potency,[11],inactive
same,Potency,[8],inactive
C=CC1CN2CCC1CC2c1[nH]c2ccccc2c1CCO (stereo not given),Potency,[5],inactive
same,Potency,[6],inactive
same,Potency,[7],inactive
COc1cc(Nc2nc3ccccc3nc2NS(=O)(=O)c2ccc(NC(=O)c3ccc(C)c(OC)c3)cc2)cc(OC)c1,Potency,[5],21.7 µM (active)
same,Potency,[6],13.7 µM (active)
same,Potency,[7],27.3 µM (active)
same,Potency,[10],inactive
same,Potency,[13],inactive
same,Potency,[8],inactive
same,Potency,[9],inactive
CCC1(O)CC2CN(CCc3c([nH]c4ccccc34)[C@@](C(=O)OC)(c3cc4c(cc3OC)N(C)C3[C@]45CCN4CC=C[C@@](CC)([C@@H](OC(C)=O)[C@]3(O)C(=O)OC)[C@H]45)C2)C1 (stereo not given in full),Potency,[3],15.8 µM (active)
same,outcome,[4],inactive
same,Potency,[5],0.447 µM (active)
same,Potency,[6],0.224 µM (active)
same,Potency,[7],0.708 µM (active)
CCOc1cc2ncc(C#N)c(Nc3ccc(OCc4ccccn4)c(Cl)c3)c2cc1NC(=O)C=CCN(C)C,Potency,[5],1.37 µM (active)
same,Potency,[6],0.769 µM (active)
same,Potency,[7],1.53 µM (active)
CCC(C=C[C@@H]1OC(=O)C=C[C@H]1C)=C[C@H](C)CC=CC(C)=C[C@@H](C)C(=O)[C@@H](C)[C@H](O)[C@@H](C)CC(C)=CC(=O)O,Potency,[5],0.114 µM (active)
same,Potency,[6],0.144 µM (active)
same,Potency,[7],0.203 µM (active)
FC(F)(F)c1ccc(Nc2nc3ccc(Oc4ccnc(-c5ncc(C(F)(F)F)[nH]5)c4)cc3[nH]2)cc1,Potency,[5],6.11 µM (active)
same,Potency,[6],1.37 µM (active)
same,Potency,[7],3.85 µM (active)
same,Potency,[8],inactive
same,Potency,[9],31.6 µM (active)
Cc1ccc(S(=O)(=O)Nc2nc3ccccc3nc2Nc2ccc3nsnc3c2)cc1,Potency,[5],1.06 µM (active)
same,Potency,[6],2.11 µM (active)
same,Potency,[7],1.33 µM (active)
same,Potency,[8],inactive
same,"activity change, negative = inhibition",[9],-18.1% [at 27.1 µM]
O=C(O)Cn1nnc(-c2cc(N3CCC(Oc4cc(F)ccc4Br)CC3)no2)n1,Potency,[5],1.53 µM (active)
same,Potency,[6],1.72 µM (active)
same,Potency,[7],2.73 µM (active)
same,Potency,[8],3.55 µM (active)
same,"activity change, negative = inhibition",[9],-56.8%
CC(O)(C#Cc1ccc2c(c1)N(c1nc(N)ncc1Cl)CC2)c1nccs1 (stereo not given),Potency,[5],21.7 µM (active)
same,Potency,[6],17.2 µM (active)
same,Potency,[7],inactive
CO[C@@H]1[C@@H](O)[C@H](O)[C@@H](n2c3c(Cl)cccc3c3c4c(c5c6cccc(Cl)c6[nH]c5c32)C(=O)NC4=O)O[C@@H]1CO,Potency,[5],1.93 µM (active)
same,Potency,[6],2.43 µM (active)
same,Potency,[7],3.06 µM (active)
CN[C@H]1CCc2cc(OC)c(OC)c(OC)c2-c2ccc(OC)c(=O)cc21,Potency,[5],inactive
same,Potency,[6],0.0054 µM (active)
same,Potency,[7],0.0172 µM (active)
same,Potency,[11],38.3 nM (active)
same,Potency,[8],inactive
same,"activity change, negative = inhibition",[9],-76.7%
same,Potency,[12],171 nM (active)
CCOC(=O)N1CCN([N+]([O-])=NOc2ccc([N+](=O)[O-])cc2C#N)CC1,Potency,[5],10.9 µM (active)
same,Potency,[6],inactive
same,Potency,[7],inactive
Cn1cc(C=CC(=O)c2cccc(F)c2)cc1C=CC(=O)NO,Potency,[5],17.2 µM (active)
same,Potency,[6],17.2 µM (active)
same,Potency,[7],13.7 µM (active)
N#Cc1c(C2CCNCC2)cc(-c2c(O)cccc2OCC2CC2)nc1N,Potency,[5],19.3 µM (active)
same,Potency,[6],8.63 µM (active)
same,Potency,[7],5.44 µM (active)
same,Potency,[10],inactive
same,Potency,[13],11.2 µM (active)
same,Potency,[8],7.94 µM (active)
CCc1c2c(nc3ccc(O)cc13)-c1cc3c(c(=O)n1C2)COC(=O)[C@]3(O)CC,Potency,[5],0.109 µM (active)
same,Potency,[6],0.243 µM (active)
same,Potency,[7],0.217 µM (active)
same,"activity change, negative = inhibition",[9],-97.1%
